eIF4E-4G inh: eIF4E/eIF4G interaction inhibition in translation initiation | 220,000 compounds, 0.37% hits | P63073+Q04637 | inhibition, % at 21.7 µM | TR-FRET eIF4E-eIF4GI(517-606) binding, 2 h;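 active means inhibition above about 30%, limit read from the data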;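 further: 0% = full FRET control wells and 100% = background wells lacking eIF4GI fragment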
PABP1 MLLE inh: blocks PAM2 peptide binding to the PABP1 MLLE domain. inhibition, % at 20 µM. AID 588489. GST-MLLE / FITC-PAM2 fluorescence polarization. P11940. 360,000 compounds, 0.36% hits; in the data active means inhibition above about 35%, passing the limit was not always enough;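 further: plate controls were DMSO wells with GST-MLLE for no effect and wells lacking GST-MLLE protein for full effect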
PABP FP inh: blocks human PABP binding to poly(A) RNA; inhibition, % at 35 µM; P11940; fluorescence polarization; AID 2014; 290,000 compounds, 1% hits;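 further: calls also rest on retests at 20 µM and on dose response follow-up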
eIF4H FP inh: inhibitors of RNA binding by human eIF4H | Q15056 | AID 2012 | inhibition, % at 35 µM | eIF4H fluorescence polarization binding assay | 290,000 compounds, 0.94% hits;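 further: calls also rest on retests at 20 µM and on dose response follow-up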
PERK inh: human PERK inhibition, primary cell-based screen; Q9NZJ5; CHO PERK-DD fusion, SEAP luminescence translation reporter; inhibition, % at 5.6 µM; 220,000 compounds, 0.17% hits; AID 1416;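 active means inhibition above the mean inhibition of all tested compounds plus 3 SD, set separately per screening campaign, cut at about 2.9% in these data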;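 further: PERK kinase domain activated by AP20187 dimerizer at 100 nM; 0% = DMSO with dimerizer and 100% = rapamycin at 8.4 µM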
Target sequence (Q9NZJ5 whole entry, looked up, the tested form may be a part): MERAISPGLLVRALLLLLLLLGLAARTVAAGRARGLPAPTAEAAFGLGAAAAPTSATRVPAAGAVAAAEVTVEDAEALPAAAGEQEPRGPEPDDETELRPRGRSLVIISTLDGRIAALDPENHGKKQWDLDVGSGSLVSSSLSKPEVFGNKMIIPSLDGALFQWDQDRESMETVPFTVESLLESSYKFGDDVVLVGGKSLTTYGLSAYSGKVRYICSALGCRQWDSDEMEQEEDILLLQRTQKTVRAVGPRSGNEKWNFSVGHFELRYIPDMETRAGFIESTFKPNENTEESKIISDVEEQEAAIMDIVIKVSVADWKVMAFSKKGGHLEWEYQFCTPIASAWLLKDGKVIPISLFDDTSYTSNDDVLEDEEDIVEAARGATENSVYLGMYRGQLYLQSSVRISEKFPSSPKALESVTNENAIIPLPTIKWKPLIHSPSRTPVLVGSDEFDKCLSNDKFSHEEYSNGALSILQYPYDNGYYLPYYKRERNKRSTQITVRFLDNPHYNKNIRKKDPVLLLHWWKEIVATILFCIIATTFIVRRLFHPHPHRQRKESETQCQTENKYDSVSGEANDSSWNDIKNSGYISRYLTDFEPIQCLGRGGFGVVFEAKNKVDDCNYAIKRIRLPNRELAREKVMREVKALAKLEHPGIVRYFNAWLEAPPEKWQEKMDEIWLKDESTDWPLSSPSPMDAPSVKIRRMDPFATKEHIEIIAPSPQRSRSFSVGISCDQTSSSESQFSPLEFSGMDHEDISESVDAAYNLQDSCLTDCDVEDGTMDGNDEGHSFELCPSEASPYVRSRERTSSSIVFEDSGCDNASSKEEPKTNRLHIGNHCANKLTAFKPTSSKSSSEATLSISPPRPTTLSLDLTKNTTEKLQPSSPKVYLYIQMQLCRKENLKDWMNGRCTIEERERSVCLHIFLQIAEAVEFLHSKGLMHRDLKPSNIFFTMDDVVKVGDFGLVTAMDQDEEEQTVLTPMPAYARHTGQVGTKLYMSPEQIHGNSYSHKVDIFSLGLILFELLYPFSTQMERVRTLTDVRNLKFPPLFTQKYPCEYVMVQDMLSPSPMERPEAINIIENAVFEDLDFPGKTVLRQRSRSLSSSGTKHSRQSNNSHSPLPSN
* = called active by the depositor; ! = repeats disagree; [ ] = remark or other dose. Only some compounds are listed: those with a hit (about 1.6% of all), similar ones and a draw of the others. Unless noted, how the calls were made is not given here.

For Cc1ccc([C@H]2C[C@@H](n3cc(-c4ccc(F)cc4)nn3)[C@H](O)CN2C(=O)C2CCCCC2)cc1 the results were PABP1 MLLE inh 3.4.
Screening CN(C)CCOC(c1ccccc1)c1ccccc1 returned eIF4E-4G inh 3.6, PABP1 MLLE inh -6.3, PABP FP inh 98.1, eIF4H FP inh 1.6*! and PERK inh 0.1.
Cc1cccn2c(=O)c3cc(C#N)c(=NC(=O)c4ccncc4)n(CCCOC(C)C)c3nc12 was read as eIF4E-4G inh 3.5, PABP1 MLLE inh 6.5, PABP FP inh 63.2*, eIF4H FP inh 75.2* and PERK inh 0.4.
Cc1ccc2c(CC(=O)OCc3cc(=O)n4c(n3)sc3ccccc34)coc2c1 was read as eIF4E-4G inh 11.9, PABP1 MLLE inh -6.6, PABP FP inh 25.1, eIF4H FP inh 70.1* and PERK inh 1.8.
`O=C(/C=C/c1cccc(F)c1)NCCCn1ccnc1` gave PABP1 MLLE inh 5.8, PABP FP inh -3.5 and eIF4H FP inh 3.7.
Screening CSc1ccc(C2NC(=O)c3c(sc4c3CCN(C)C4)N2)cc1 (stereo not drawn) returned eIF4E-4G inh 1.8, PABP1 MLLE inh -65.2, PABP FP inh 120.6*, eIF4H FP inh 108.6* and PERK inh 0.9.
`Cc1ccc(C)c(NC(=O)CCC(=O)NN=C2CCCC2)c1` gave PABP1 MLLE inh -10.1, PABP FP inh -9.1 and eIF4H FP inh 9.2.
CC(C)N(C(=O)c1ccc(Cc2cn(C)c3ccccc23)nc1)C(C)C was read as PABP1 MLLE inh -4.5.
CN(C)CCOC(c1ccccc1)c1ccccc1 (tested in a mixture with another compound) was read as eIF4E-4G inh 5.3, PABP1 MLLE inh -22.1, PABP FP inh 3.9, eIF4H FP inh 3.3 and PERK inh 1.0.
O=C(NCc1ccc(Cl)c(Cl)c1)c1cc(C2CCCCN2C(=O)OCCF)on1 (stereo not drawn) was read as PABP1 MLLE inh 8.8.
Screening CC(=O)Nc1ccc2c(COC(=O)CC3Sc4ccccc4NC3=O)cc(=O)oc2c1 (stereo not drawn) returned eIF4E-4G inh 9.0, PABP1 MLLE inh -70.5, PABP FP inh 87.2*, eIF4H FP inh inconclusive and PERK inh 1.2.
`C[C@H](CO)N1C[C@H](C)[C@@H](CN(C)C(=O)NC2CCCCC2)Oc2c(NC(=O)c3ccncc3)cccc2C1=O` gave PABP1 MLLE inh -53.8.
Cc1ccccc1-n1c(SCC(=O)Nc2ccccc2)nc2nc3c(cc2c1=O)CCCC3 was read as eIF4E-4G inh -0.1, PABP1 MLLE inh -16.7, PABP FP inh 54.4, eIF4H FP inh active and PERK inh -1.0.
`O=C(NCCc1ccccc1O)c1cc2c(cc1[N+](=O)[O-])OCO2` gave PABP1 MLLE inh -5.8.
O=C(NN=Cc1ccc(F)cc1)c1ccccc1NS(=O)(=O)c1cccs1 was read as PABP1 MLLE inh 2.9.
`O=C1C2C3C=CC(CC3)C2C(=O)N1c1nccs1` (stereo not drawn) gave eIF4E-4G inh 7.0, PABP1 MLLE inh 13.2, PABP FP inh active, eIF4H FP inh 104.9* and PERK inh 1.1.
Screening CC(C)=CCC[C@H](C)C[C@@H]1CC2=C(C(=O)OC(C)(C)O2)[C@H](c2ccc(Cl)cc2)O1 returned PABP1 MLLE inh 4.2.
Screening CCNc1cc2oc(=O)c(CN3CCOCC3)c(C)c2cc1C returned eIF4E-4G inh 0.3, PABP1 MLLE inh 47.6*, PABP FP inh inconclusive, eIF4H FP inh inconclusive and PERK inh 0.0.
For COc1ccc(C(=O)Cc2ccccc2)cc1OC the results were eIF4E-4G inh 0.4, PABP1 MLLE inh -3.5, PABP FP inh -5.9, eIF4H FP inh 4.6 and PERK inh 4.8*.
Screening C=CCOC(=O)/C(=C/c1ccco1)NC(=O)/C=C/c1ccccc1 returned eIF4E-4G inh 2.3, PABP1 MLLE inh -9.4, PABP FP inh 3.9, eIF4H FP inh -2.0 and PERK inh -0.6.
Screening COc1ccc2cc(C(C)C(=O)N3CCC(C(N)=O)CC3)ccc2c1 (stereo not drawn) returned PABP1 MLLE inh -7.6, PABP FP inh 7.1 and eIF4H FP inh -5.8.
`COC(=O)[C@@]1(C)[C@H]2C(=O)N(Cc3ccccc3)C(=O)[C@H]2[C@H]2CN=C(SCC(=O)c3ccccc3)N21` gave PABP1 MLLE inh 43.4*.
Screening CCOC(=O)C(C)n1ncn2cccc2c1=O (stereo not drawn) returned eIF4E-4G inh 43.3*[fluorescence artefact?], PABP1 MLLE inh -7.3, PABP FP inh -0.8, eIF4H FP inh 1.1 and PERK inh -0.3.
For O=C(O)c1ccc2[nH]c3c(c2c1)CSCC3 the results were eIF4E-4G inh 5.0, PABP1 MLLE inh 33.4, PABP FP inh 41.2, eIF4H FP inh 56.2* and PERK inh -0.8.
For Oc1ccc(NC(=S)N=Nc2c(O)[nH]c3ccccc23)cc1 the results were eIF4E-4G inh -3.4, PABP1 MLLE inh 51.7*, PABP FP inh 23.9, eIF4H FP inh 8.4 and PERK inh 0.9.
`Cc1[nH]n(-c2ccccc2)c(=O)c1N=Nc1ccccc1O` gave eIF4E-4G inh -5.8, PABP1 MLLE inh -4.5, PABP FP inh 9.2, eIF4H FP inh 11.6 and PERK inh 1.1.
Screening C[C@H](CO)N1C[C@H](C)[C@@H](CN(C)S(=O)(=O)c2cn(C)cn2)OCc2cnnn2CCCC1=O returned PABP1 MLLE inh -2.6.
For COc1cc(OC)cc(C(=O)NC2CC3CCC(C2)N3C)c1 (stereo not drawn) the results were PABP1 MLLE inh -0.2.
`COCCN(CCOC)Cc1c(O)ccc2c1O/C(=C\c1ccco1)C2=O` gave PABP1 MLLE inh 70.5, PABP FP inh 86.1* and eIF4H FP inh 91.0*.
Screening COc1ccccc1N(C(C)=O)C1=C(Cl)C(=O)c2ccccc2C1=O returned PABP1 MLLE inh 39.4*.
`CCNc1ccc(Br)cc(C(=O)/C=C/c2ccc(Cl)cc2)c1=O` gave eIF4E-4G inh 8.2, PABP1 MLLE inh -83.1, PABP FP inh 10.2, eIF4H FP inh 34.0 and PERK inh 0.1.
Cc1ccc(C)c(N2CCN(C(=O)C(Cc3ccccc3)n3cccc3)CC2)c1 (stereo not drawn) was read as eIF4E-4G inh 67.2*[fluorescence artefact?], PABP1 MLLE inh 13.2, PABP FP inh -7.3, eIF4H FP inh -1.5 and PERK inh -0.5.
`O=C(Nc1ccccc1C(F)(F)F)C1CCN(C(=O)Cc2ccccc2)CC1` gave PABP1 MLLE inh 6.2, PABP FP inh 4.5 and eIF4H FP inh 0.0.
CCCc1cc(=O)n(-c2nc3ccccc3s2)[nH]1 was read as eIF4E-4G inh -5.6, PABP1 MLLE inh 8.0, PABP FP inh 14.0, eIF4H FP inh 19.6 and PERK inh -0.1.
S=c1nc(C2COc3ccccc3O2)[nH][nH]1 (stereo not drawn) was read as eIF4E-4G inh 6.4, PABP1 MLLE inh 28.6, PABP FP inh -6.3, eIF4H FP inh 6.1 and PERK inh -0.5.

Screening results from PubChem.
